Bioassay records deposited in PubChem by National Center for Advancing Translational Sciences (NCATS).
Shown are actives, neighbours in structure and some others; about 6.7% of the full set was active somewhere.
MCF10A rerep = inducers of DNA re-replication in MCF 10A breast cells. MCF 10A DNA re-replication, Hoechst nuclear intensity, 48 h. Potency, µM (doses to about 46.1 µM), without a hit: at the top dose activity, positive = re-replication, usual class: activators. 350,000 compounds, 2.9% hits. AID 624296; note: % of control where 0% means no effect; nearly all actives have a fitted effect of over 50% in size
KB-V1 MDR tox = KB-V1 MDR subline cytotoxicity; KB-V1 MDR cells viability, CellTiter-Glo, 72 h; Potency, µM (doses to about 46.1 µM), usual class: cytotoxic; 400,000 compounds, 3.4% hits; AID 1347076; note: % is set by controls: 0 for no effect and ±100 for the full control effect; nearly all actives have a fitted effect of over 60% in size
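Cells of the MDR subline KB-V1 are plated, dosed with compound at multiple concentrations, and incubated 72 h at 37 degrees C; CellTiter-Glo is then added and luminescence read after 10 min.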
KB-3-1 cytotox = kills parental KB-3-1 adenocarcinoma cells | AID 1347075 | 400,000 compounds, 1.4% hits | KB-3-1 viability, CellTiter-Glo ATP luminescence, 72 h | Potency, µM (top dose mostly 46.1 µM), actives largely listed as cytotoxic; note: % is set by controls: 0 for no effect and ±100 for the full control effect; nearly all actives have a fitted effect of over 60% in size
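72 h, 37 °C compound treatment of KB-3-1 parental cells; CellTiter-Glo added, 10 min, luminescence read. Data corrected against DMSO-only plates and normalized before curve fitting.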
PINK1 expr mod = PINK1 expression modulation | AID 624263 | 410,000 compounds, 0.2% hits | PINK1 immunofluorescence, high-content cytometry, 24 h | Potency, µM (top dose mostly 76.6 µM), for inactives: at the highest dose activation (PINK1 increase), hits mostly activators; active = well fitted activation curve with a large enough effect; inconclusive = small, poorly fitted or top-dose-only effect; cell line not stated here; note: % of control where 0% means no effect; nearly all actives have a fitted effect of over 65% in size
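Decision-based qHTS: stable cells, 24 h exposure to five compound concentrations, CCCP as control. Fixed cells stained for PINK1 plus nuclear, mitochondrial and cell markers, cytometer read.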
SW480 rereplic = induces DNA re-replication in SW480 colon adenocarcinoma cells | 340,000 compounds, 1.8% hits | Potency, µM (top dose mostly 46.1 µM), for the others: at the top dose re-replication activation, hits mostly activators | SW480 DNA re-replication, Hoechst DNA content imaging, 48 h; note: % of control where 0% means no effect; nearly all actives have a fitted effect of over 55% in size
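Quantitative HTS format with DMSO vehicle controls; 48 hr drug incubation at 37 C, then 40 min Hoechst staining and scanning imager measurement at 405 nm excitation.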
Numbers without * were called inactive; i = inactive; ? = inconclusive; · = no result shown; [ ] = dose if it differs, or a comment. Unless noted, calls come from the whole dose curve; as a rule, active = well fitted curve in the direction sought with a large enough effect; inconclusive = small, poorly fitted or top-dose-only effect, or another doubt; inactive = no such curve, though single readings can be large; an effect the other way counts as inactive or inconclusive. Potency is the fitted concentration of half-maximal effect.

SMILES | MCF10A rerep | KB-V1 MDR tox | KB-3-1 cytotox | PINK1 expr mod | SW480 rereplic
CNC(=O)COC(=O)/C=C/c1cn(-c2ccccc2)nc1-c1ccc(C)o1 | 10.6% | i | i | 4.0% | -1.2%
O=C(OCC(=O)N1CCN(C(=O)c2ccco2)CC1)c1cc(-c2cccc(Br)c2)nc2ccccc12 | ? | 16.4µM* | i | -0.9%[38.3 µM] | 9.8%
Cc1ccc(N2CCC3CC2c2cc(-c4ccc(C(F)(F)F)cc4)ccc23)cc1 (centres undefined) | · | i | i | 18.7% | ·
C=CCn1c(SCC(=O)Nc2ccc3c(c2)OCO3)nnc1-c1ccccc1OC | -0.9% | i | i | 2.2% | -1.0%
CCOc1cccc2cc(C(=O)N3CCN(C/C=C/c4ccccc4)CC3)c(=O)oc12 | 1.4% | 8.2µM* | i | -1.4%[38.3 µM] | 0.9%
Clc1cccc(CNc2nnnn2-c2ccccc2)c1 | ? | 23.1µM* | ? | 2.0% | -3.0%
Cc1cc2c(=O)[nH]c(N)nc2[nH]1 | · | i | i | -0.1% | ·
Cc1nc2scc(-c3cccs3)c2c(=O)[nH]1 | -6.8% | i | i | -5.7%[38.3 µM] | -5.0%
C1=Nc2ccccc2/C1=C/c1ccccc1 | · | i | ? | 1.9% | ·
CCOc1ccc(NC(=S)NC23CN4CN(CN(C4)C2)C3)cc1 | 8.2% | i | i | 2.3% | -1.6%
O=C(Nc1nc(-c2cc(Cl)sc2Cl)cs1)c1ccc(Br)s1 | ? | ? | 20.6µM* | ? | -7.0%
S=C(NNc1ccnc2cc(Cl)ccc12)Nc1ccc(Cl)cc1Cl | ? | ? | ? | 8.91µM* | 11.3%
O=S(=O)(c1cc(Cl)c(Cl)cc1Cl)N1CCN2CCCC2C1 (centres undefined) | -8.6% | i | i | 12.9% | 0.366µM*
Cc1c(/C=C/C(=O)c2cccs2)cnn1C | 20.6µM* | i | i | 0.2% | ?
C[C@@H]1CCCCO[C@@H](CN(C)C(=O)CCC(F)(F)F)[C@@H](C)CN([C@H](C)CO)C(=O)c2cc(N(C)C)ccc2O1 | · | i | i | -0.7% | ·
C=CCn1c(Cc2cccs2)nnc1SCC(=O)c1ccc2ccccc2c1 | 11.6µM* | ? | i | 8.8%[38.3 µM] | 27.4%
COCCCNC(=S)N1CCN(c2nc3ccccc3s2)CC1 | 3.0% | 14.6µM* | ? | 3.0% | -0.5%
Cc1ccc(C(=O)Nc2ccc(F)c(S(=O)(=O)N3CCOCC3)c2)s1 | 0.7% | i | i | 1.8% | -6.2%
Nc1c(C(=O)OCC(=O)Nc2ccc(Cl)cc2[N+](=O)[O-])[nH]c(=O)[nH]c1=O | 23.1µM* | i | i | -0.1% | -2.0%
COc1cc([C@@H]2c3cc4c(cc3[C@@H](O)[C@H]3COC(=O)[C@H]23)OCO4)cc(OC)c1O[Si](C)(C)C(C)(C)C | ? | ? | 5.8µM* | -2.2% | -7.3%
Cc1ccc(S(=O)(=O)c2c(C)nn(C(C)(C)C)c2OC(=O)C2CCCC2)cc1 | ? | ? | ? | ? | -4.6%
CCc1ccc(-n2nc(C)c3c(C(=O)NCCc4ccc(OC)c(OC)c4)cc(C)nc32)cc1 | · | i | i | 1.1% | ·
Cc1ccc(OCCN2CCN(c3ncnc4sc(C)c(C)c34)CC2)cc1 | 23.1µM* | i | ? | -1.0% | ?
CCN1CCN(c2oc(-c3ccccc3C)nc2S(=O)(=O)c2ccccc2)CC1 | 5.5% | i | i | 3.6% | -5.1%
CCOc1ccc(N/C(N)=N/c2nc(CSc3nnc(C)s3)cc(=O)[nH]2)cc1 | ? | ? | 0.731µM* | 11.8% | ?
SMILES | MCF10A rerep | KB-V1 MDR tox | KB-3-1 cytotox | PINK1 expr mod | SW480 rereplic
C(=C\c1ccnc2ccccc12)/c1ccc(N(Cc2ccccc2)Cc2ccccc2)cc1 | · | i | i | 1.8% | ·
COc1ccccc1N1CCN(S(=O)(=O)CCNC(=O)CC2CCCC2)CC1 | · | ? | i | 0.9% | ·
Cc1ccc([C@H]2C[C@@H](n3cc(C4CC4)nn3)[C@H](O)CN2CC2CCCCC2)cc1 | · | ? | 20.6µM* | 1.1% | ·
CC(=O)NC1=CC(=O)c2nonc2C1=O | · | i | 5.17µM* | -0.5% | ·
O=S(=O)(NCC(c1ccccc1)N1CCC(O)CC1)c1ccc(Cl)cc1 (centres undefined) | -2.5% | i | i | -1.0% | -6.0%
O=S(=O)(c1ccc(NC(=S)Nc2ccc(OC(F)F)cc2)cc1)N1CCOCC1 | 0.5% | 23.1µM* | i | 1.8% | -5.5%
CNC(=O)CSc1nc2ccccc2c(=O)n1-c1cc(OC)ccc1OC | 22.7% | i | i | 2.3% | -32.4%
O=C1CCN2C=Nc3cccc4ccc1c2c34 | 13.4% | 11.6µM* | ? | -0.9% | 19.9%
COc1ccc(-c2cc(C(=O)OCC(=O)N3CCOCC3)c3ccccc3n2)cc1 | 16.4µM* | ? | i | 4.2% | 20.3%
CC(=O)N1CC(=O)N=C1SCC(=O)Nc1nc(C)c(-c2ccccc2)s1 | ? | 13µM* | ? | 1.8% | 2.3%
NC[C@@H]1O[C@H](OC2[C@@H](CO)O[C@@H](OC3[C@H](O)[C@H](N)C[C@H](N)[C@H]3OC3O[C@H](CO)[C@@H](O)[C@H](O)[C@@H]3N)[C@H]2O)C(N)[C@H](O)[C@@H]1O (some centres undefined) | -3.4% | · | · | · | -0.4%
C[C@@H]1CN([C@H](C)CO)C(=O)CCCn2nncc2CO[C@@H]1CN(C)C(=O)CCC(F)(F)F | · | i | 1.64µM* | 0.3% | ·
CCOC(=O)C1=C(CC)Nc2ccccc2N=C1NC(=O)c1ccc(OC)c(S(=O)(=O)N2CCCCC2C)c1 (centres undefined) | 3.66µM* | ? | i | 3.2% | 8.0%
OC(COc1c(F)cc(Br)cc1F)CN1CCOCC1 (centres undefined) | -18.8% | i | i | -0.7% | -4.4%
CS(=O)(=O)N(CC(=O)NCCSC1CCCCC1)c1cccc(F)c1 | ? | 14.6µM* | i | -0.2% | -5.7%
COc1ccccc1-n1cc(C(=O)NCCN2Cc3ccccc3OC(c3ccsc3)C2)cn1 (centres undefined) | · | · | · | 0.8% | ·
CCCCn1c(NC(=O)c2ccccc2Cl)c(C#N)c2nc3ccccc3nc21 | 2.59µM* | ? | ? | 39.8µM* | 16.4µM*
CCc1nc2cc(C(=O)N3CCCN(C=O)CC3)cc(NC(=O)c3ccccc3OC)c2n1C | · | · | · | -0.7% | ·
O=C(O)c1ccccc1C(=O)NNc1ccc(Cl)cc1 | 4.61µM* | i | i | -3.2% | 13.9%
COc1cccc(C2CC(=O)Nc3c2c(=O)n(C)c2nc4ccccc4n32)c1OC (centres undefined) | · | i | i | 2.9% | ·
O=C(Nc1ccc2ccccc2c1)Nc1nnc(-c2ccccc2Cl)s1 | · | i | i | · | ·
CCOc1ccccc1-c1cc(-c2n[nH]c(=S)n2CC)c2ccccc2n1 | 30.5% | i | i | 0.2% | 21.4%
